Test results taken from PubChem BioAssay (Tox21).
Records with an inconclusive call do not appear. The source made the active and inactive calls. Calls come from the whole dose curve; as a rule, active = well fitted cell-killing curve with a large enough effect in the repeat runs; inconclusive = weak or mixed curves, or effect the other way; inactive = flat fitted curve, though single readings scatter.
% is set by controls: 0 for no effect and ±100 for the full control effect.

Test: qHTS RealTime-Glo MT Cell Viability Assay in HepG2 cells - 0 hour (AID 1224889); note: nearly all actives have a fitted effect of over 50% in size
Conditions: RealTime-Glo luminescence; series mostly up to 76.8 µM; activity change, negative = cytotoxicity: at the top concentration
From the text: U.S. Tox21 Program National Center for Advancing Translational Sciences [NCATS] NIH Chemical Genomics Center [NCGC] U.S. Environmental Protection Agency [EPA] National Institutes of Environmental Health Sciences [NIEHS] National Toxicology Program [NTP] U.S. Food and Drug Administration [FDA] Tox21 Assay Overview: Measure of cell viability is critical in the cell-base assay. Analysis of cell viability is necessary for the characterization of cell responses to cytotoxic drugs and environmental stress. A RealTime-Glo MT Cell Viability Assay to monitor cell viability in real time of continues cell culture during 40 hours of compound treatment was used to screen Tox21 10K library compounds in HepG2 cells. The RealTime-Glo MT Cell Viability Assay is a nonlytic, homogeneous, bioluminescent method to measure cell viability in real time using a simple, plate-based method. The assay involves adding NanoLuc luciferase and a cell-permeant prosubstrate to cells in culture. Viable cells reduce the proprietary prosubstrate to generate a substrate for NanoLuc luciferase. This substrate diffuses from cells into the surrounding culture medium, where it is rapidly used by the NanoLuc Enzyme to produce a luminescent signal. The signal correlates with the number of viable cells, making the assay well suited for cytotoxicity studies.
Tox21 Assay Protocol Summary: The mixture of HepG2 cell suspension and reagents were dispensed at 600cells/6 ul/well in 1536-well tissue culture treated black solid bottom plates using a Multidrop dispenser. After the assay plates were incubated at a 37 C/5% CO2 incubator for 5 hours, 23 nL of compounds dissolved in DMSO, positive and negative controls was transferred to the assay plate by a pintool work station. The plates were incubated at 37 C for 40 hours. The luminescence intensity were measured at 0h, 8h, 16h, 24h, 32h and 40h time points using ViewLux plate reader during compound treatment.
In the case of `CCCCOCC`, the “activity change, negative = cytotoxicity” value is reported as 5.49% (inactive). In the case of `O=C(O)Cc1ccc(OCCNC[C@H](O)c2ccccc2)cc1`, the “activity change, negative = cytotoxicity” value is reported as -3.95% [at 35.3 µM] (inactive). In the case of `CC(=O)O[C@@H]1C[C@@H]2CC[C@@]1(C)C2(C)C`, the “activity change, negative = cytotoxicity” value is reported as -1.95% (inactive). For `CCCCCCCC/C=C\CCCCCCCC(=O)OCCOC(=O)CCCCCCC/C=C\CCCCCCCC`, the “activity change, negative = cytotoxicity” value was -12.3% (inactive). For `O=C(O)CCn1c2c(c3ccccc31)C[C@H](NS(=O)(=O)c1ccc(F)cc1)CC2`, the “activity change, negative = cytotoxicity” value was -4.53% [at 35.3 µM] (inactive). With `CCCCCCCCCCc1ccccc1` the “activity change, negative = cytotoxicity” value was 6.15% (inactive). With `[O]=[Zr]` the “activity change, negative = cytotoxicity” value was 3.42% (inactive). For `C=CC(C)C#N` (stereo not given), the “activity change, negative = cytotoxicity” value was -22% (inactive). In the case of `CCCCCCCC/C=C\CCCCCCCC(=O)N(C)CC(=O)O`, the “activity change, negative = cytotoxicity” value is reported as -9.68% (inactive). For `CCOC(=O)[C@@](C)(N)Cc1ccc(O)c(O)c1`, the “activity change, negative = cytotoxicity” value was -3.42% [at 35.3 µM] (inactive). In the case of `CC1=C(/C=C/C(C)=C/C=C/C(C)=C/C(=O)Nc2ccc(O)cc2)C(C)(C)CCC1`, the Potency is reported as “inactive”. In the case of `Oc1cc2ccccc2cc1O`, the “activity change, negative = cytotoxicity” value is reported as 13.9% (inactive). With `CC(C)N=C(N)/N=C(\N)Nc1ccc(Cl)cc1` the “activity change, negative = cytotoxicity” value was 15.1% [at 35.3 µM] (inactive). In the case of `Nc1ccc2cc3ccc(N)cc3nc2c1`, the Potency is reported as “inactive”. With `OCCN1CN(CCO)CN(CCO)C1` the “activity change, negative = cytotoxicity” value was -10.3% (inactive). In the case of `O=C1OC(=O)c2ccc3c4c(ccc1c24)C(=O)OC3=O`, the “activity change, negative = cytotoxicity” value is reported as 2% (inactive). In the case of `CC1CCCNC1` (stereo not given), the “activity change, negative = cytotoxicity” value is reported as -2.95% (inactive). In the case of `CC(=O)Oc1ccc(C2(c3ccc(OC(C)=O)cc3)Oc3ccccc3NC2=O)cc1`, the “activity change, negative = cytotoxicity” value is reported as -2.99% [at 35.3 µM] (inactive). For `CCC(C)c1ccccc1` (stereo not given), the “activity change, negative = cytotoxicity” value was -0.558% (inactive). With `CCCCCCCCCCCCCc1ccccc1` the “activity change, negative = cytotoxicity” value was -14.3% [at 35.3 µM] (inactive). For `CCOCOCC`, the “activity change, negative = cytotoxicity” value was 4.53% (inactive). With `CCCCCCCC(=O)OCC` the “activity change, negative = cytotoxicity” value was -16.3% (inactive). In the case of `CC(=O)Oc1ccc(C2(c3ccc(OC(C)=O)cc3)C(=O)Nc3ccccc32)cc1`, the “activity change, negative = cytotoxicity” value is reported as -0.898% [at 35.3 µM] (inactive). In the case of `CCCSS/C(CCO)=C(\C)N(C=O)Cc1cnc(C)nc1N`, the “activity change, negative = cytotoxicity” value is reported as -0.785% [at 35.3 µM] (inactive). With `CCCC(C)CCC(C)=O` (stereo not given) the “activity change, negative = cytotoxicity” value was 9.29% (inactive). With `CO[Si](CCC1CCC2OC2C1)(OC)OC` (stereo not given) the “activity change, negative = cytotoxicity” value was 7.23% (inactive). With `C=C(C)CCCC` the “activity change, negative = cytotoxicity” value was 16.6% (inactive). In the case of `OCCCc1cccnc1`, the “activity change, negative = cytotoxicity” value is reported as -19.8% (inactive). For `O=S(=O)(O)c1cc(S(=O)(=O)O)c2ccc3c(S(=O)(=O)O)cc(S(=O)(=O)O)c4ccc1c2c43`, the activity change, negative = cytotoxicity was 4.18% [at 15.8 µM] (inactive). With `COc1nccnc1CC(C)C` the “activity change, negative = cytotoxicity” value was 3.42% (inactive). With `C=C(c1ccc(C(=O)O)cc1)c1cc2c(cc1C)C(C)(C)CCC2(C)C` the Potency was “inactive”. For `CCCCCCCOC(=O)c1ccccc1C(=O)OCCCCCCC`, the “activity change, negative = cytotoxicity” value was 0.0459% (inactive). For `CN1CN(C)CN(C)C1`, the “activity change, negative = cytotoxicity” value was -4.95% (inactive). With `O=C[C@H](O)[C@H](O)[C@H](O)CO` the “activity change, negative = cytotoxicity” value was 18.5% (inactive). For `CC(C)=C1CC[C@@H](C)CC1=O`, the “activity change, negative = cytotoxicity” value was 1.68% (inactive). For `c1ccc(Nc2cccc3ccccc23)cc1`, the Potency was “inactive”. For `N#CSCSc1nc2ccccc2s1`, the “activity change, negative = cytotoxicity” value was 1.51% (inactive). In the case of `CCOC(=O)N1CCC(=C2c3ccc(Cl)cc3CCc3cccnc32)CC1`, the Potency is reported as “inactive”. In the case of `Cc1ccc2ccc3cccc4ccc1c2c34`, the “activity change, negative = cytotoxicity” value is reported as -1.14% (inactive). For `C=CC(=O)OCCOCC(CC)(COCCOC(=O)C=C)COCCOC(=O)C=C`, the “activity change, negative = cytotoxicity” value was -0.953% (inactive).
